Reference: PubChem BioAssay (NCATS)
Results filed as inconclusive are left out. A call without a number means that no potency is given here. Calls of active or inactive are those of the source. The call rests on the fitted dose curve; in most records, active means well fitted curve in the direction sought with a large enough effect; inconclusive means small, poorly fitted or top-dose-only effect, or another doubt; inactive means no such curve, though single readings can be large; an effect the other way counts as inactive or inconclusive.

Experiment: qHTS of pediatric cancer cell lines to identify multiple opportunities for drug repurposing: Confirmatory screen for control Hh wild type fibroblast cells (AID 1347121); further: nearly all actives have a fitted effect of over 70% in size
Conditions: viability qHTS; series mostly up to 45.9 µM
Method in brief: (§1)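 Cells (500-1,000/well) rested 5 h, then received compounds for 48 h; metabolically active cells were measured by CellTiter-Glo luminescence. Final concentrations spanned up to 46 µM (MIPE, 11-point) or 0.59 nM-46 µM (NPC, 8-point) in primary screens, 11-point in follow-ups.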
Potency means the concentration at half of the fitted maximal effect.

| Compound | Potency |
| --- | --- |
| CC1C(=O)OC2C(O)C34C5CC(C(C)(C)C)C36C(OC(=O)C6O)OC4(C(=O)O5)C12O (centres undefined) | inactive |
| FC(F)(F)c1ccc(C=Cc2nc(COc3ccc(CCCCn4ccnn4)cc3)co2)cc1 | 0.369 µM (active) |
| CN(C)CC[C@H](CSc1ccccc1)Nc1ccc(S(=O)(=O)NC(=O)c2ccc(N3CCN(Cc4ccccc4-c4ccc(Cl)cc4)CC3)cc2)cc1[N+](=O)[O-] | inactive |
| Cc1ccc(C(=O)N(CCCN)[C@@H](c2nc3cc(Cl)ccc3c(=O)n2Cc2ccccc2)C(C)C)cc1 | inactive |
| C[C@H](c1ccc(F)cc1CCCC(=O)O)N(c1cc(F)ccc1F)S(=O)(=O)c1ccc(Cl)cc1 | inactive |
| CO[C@H]1/C=C\O[C@@]2(C)Oc3c(C)c(O)c4c(O)c(c5c(nc6cc(C)ccn65)c4c3C2=O)NC(=O)C(C)=CC=C[C@H](C)[C@H](O)[C@@H](C)[C@@H](O)[C@@H](C)[C@H](OC(C)=O)[C@H]1C | inactive |
| NC(N)=Nc1nc(CSCCC(N)=NS(N)(=O)=O)cs1 | inactive |
| COC(=O)[C@H](c1ccccc1Cl)N1CCc2sccc2C1 | inactive |
| CO[C@H]1/C=C\O[C@@]2(C)Oc3c(C)c(O)c4c(O)c(c(C=NN5CCN(C6CCCC6)CC5)c(O)c4c3C2=O)NC(=O)C(C)=CC=C[C@H](C)[C@H](O)[C@@H](C)[C@@H](O)[C@@H](C)[C@H](OC(C)=O)[C@H]1C | inactive |
| CON(C)C(=O)N1N=C(c2cc(F)ccc2F)S[C@]1(CCCN)c1ccccc1 | inactive |
| CCC[C@H](N[C@@H](C)C(=O)N1[C@@H]2CCCC[C@H]2C[C@H]1C(=O)O)C(=O)OCC | inactive |
| CC1=C(CC(=O)O)c2cc(F)ccc2C1=Cc1ccc(S(C)=O)cc1 (centres undefined) | inactive |
| CC[C@]1(O)C[C@H]2CN(CCC3=c4ccccc4=N[C]3[C@@](C(=O)OC)(c3cc4c(cc3OC)N(C)[C@H]3[C@@](O)(C(N)=O)[C@H](O)[C@]5(CC)C=CCN6CC[C@]43[C@@H]65)C2)C1 | inactive |
| CC1(COc2ccc3c(c2)ncn3-c2ccc3cccc(N4CCC(N)CC4)c3n2)COC1 | inactive |
| O=c1[nH]nc(OCCCc2ccc(Cl)cc2)c(NCc2cccnc2)c1Br | 10.4 µM (active) |
| C[C@@]1(C(=O)Nc2ccc(F)nc2)CCCN1c1nc(Nc2cc(C3CC3)[nH]n2)c2cccn2n1 | 14.7 µM (active) |
| CC1CNc2c(cccc2S(=O)(=O)N[C@@H](CCCN=C(N)N)C(=O)N2CC[C@@H](C)C[C@@H]2C(=O)O)C1 (some centres undefined) | inactive |
| CC(C)CN(C[C@H](O)[C@H](Cc1ccccc1)NC(=O)O[C@H]1CCOC1)S(=O)(=O)c1ccc(N)cc1 | inactive |
| Cc1c(C(=O)Nc2ccc(N3C[C@@H](C)O[C@@H](C)C3)nc2)cccc1-c1ccc(OC(F)(F)F)cc1 | inactive |
| C=C1[C@H](n2cnc3c(=O)[nH]c(N)nc32)C[C@H](O)[C@H]1CO | inactive |
| C[C@@H]1[C@H](O)[C@@H](C)C=CC=CC=CC=CC=CC=CC=C[C@H](O[C@@H]2O[C@H](C)[C@H](O)[C@H](N)[C@@H]2O)C[C@@H]2O[C@](O)(C[C@@H](O)C[C@@H](O)[C@H](O)CC[C@@H](O)C[C@@H](O)CC(=O)O[C@H]1C)C[C@H](O)[C@@H]2C(=O)O | inactive |
| Cc1cnc(-c2cc(N3CCN(C(=O)CCS(C)(=O)=O)CC3)ncc2Cl)c(C)c1 | inactive |
| CN1CCN(c2ncc(-c3cc(Cl)cc(Cl)c3Cl)c(N)n2)CC1 | inactive |
| CCC(=O)OCC(=O)[C@@]1(OC(=O)CC)[C@@H](C)C[C@@H]2[C@H]3CCC4=CC(=O)C=C[C@]4(C)[C@@]3(F)[C@@H](O)C[C@@]21C | inactive |
| C[C@@H]1C[C@H]2[C@@H]3CCC4=CC(=O)C=C[C@]4(C)[C@@]3(F)[C@@H](O)C[C@]2(C)[C@@]1(O)C(=O)CO | inactive |
| COc1ccc(-c2ccc3ncc4c(c3c2)n(-c2ccc(N3CCNCC3)c(C(F)(F)F)c2)c(=O)n4C)cn1 | 10.4 µM (active) |
| N#CC(=C1Nc2ccccc2S1)c1ccnc(OCc2ccc(CN3CCOCC3)cc2)n1 | inactive |

Experiment: qHTS of pediatric cancer cell lines to identify multiple opportunities for drug repurposing: Confirmatory screen for U-2 OS cells (AID 1347122); further: nearly all actives have a fitted effect of over 65% in size
Conditions: U-2 OS osteosarcoma cell viability; series mostly up to 45.9 µM
Method in brief: as §1

| Compound | Potency |
| --- | --- |
| CC1C(=O)OC2C(O)C34C5CC(C(C)(C)C)C36C(OC(=O)C6O)OC4(C(=O)O5)C12O (centres undefined) | inactive |
| FC(F)(F)c1ccc(C=Cc2nc(COc3ccc(CCCCn4ccnn4)cc3)co2)cc1 | 261 nM (active) |
| CN(C)CC[C@H](CSc1ccccc1)Nc1ccc(S(=O)(=O)NC(=O)c2ccc(N3CCN(Cc4ccccc4-c4ccc(Cl)cc4)CC3)cc2)cc1[N+](=O)[O-] | 737 nM (active) |
| Cc1ccc(C(=O)N(CCCN)[C@@H](c2nc3cc(Cl)ccc3c(=O)n2Cc2ccccc2)C(C)C)cc1 | 60.3 nM (active) |
| C[C@H](c1ccc(F)cc1CCCC(=O)O)N(c1cc(F)ccc1F)S(=O)(=O)c1ccc(Cl)cc1 | inactive |
| CO[C@H]1/C=C\O[C@@]2(C)Oc3c(C)c(O)c4c(O)c(c5c(nc6cc(C)ccn65)c4c3C2=O)NC(=O)C(C)=CC=C[C@H](C)[C@H](O)[C@@H](C)[C@@H](O)[C@@H](C)[C@H](OC(C)=O)[C@H]1C | inactive |
| NC(N)=Nc1nc(CSCCC(N)=NS(N)(=O)=O)cs1 | inactive |
| COC(=O)[C@H](c1ccccc1Cl)N1CCc2sccc2C1 | inactive |
| CO[C@H]1/C=C\O[C@@]2(C)Oc3c(C)c(O)c4c(O)c(c(C=NN5CCN(C6CCCC6)CC5)c(O)c4c3C2=O)NC(=O)C(C)=CC=C[C@H](C)[C@H](O)[C@@H](C)[C@@H](O)[C@@H](C)[C@H](OC(C)=O)[C@H]1C | inactive |
| CON(C)C(=O)N1N=C(c2cc(F)ccc2F)S[C@]1(CCCN)c1ccccc1 | 46.5 nM (active) |
| CCC[C@H](N[C@@H](C)C(=O)N1[C@@H]2CCCC[C@H]2C[C@H]1C(=O)O)C(=O)OCC | inactive |
| CC1=C(CC(=O)O)c2cc(F)ccc2C1=Cc1ccc(S(C)=O)cc1 (centres undefined) | inactive |
| CC[C@]1(O)C[C@H]2CN(CCC3=c4ccccc4=N[C]3[C@@](C(=O)OC)(c3cc4c(cc3OC)N(C)[C@H]3[C@@](O)(C(N)=O)[C@H](O)[C@]5(CC)C=CCN6CC[C@]43[C@@H]65)C2)C1 | 928 nM (active) |
| CC1(COc2ccc3c(c2)ncn3-c2ccc3cccc(N4CCC(N)CC4)c3n2)COC1 | 10400 nM (active) |
| O=c1[nH]nc(OCCCc2ccc(Cl)cc2)c(NCc2cccnc2)c1Br | 7370 nM (active) |
| C[C@@]1(C(=O)Nc2ccc(F)nc2)CCCN1c1nc(Nc2cc(C3CC3)[nH]n2)c2cccn2n1 | 1650 nM (active) |
| CC1CNc2c(cccc2S(=O)(=O)N[C@@H](CCCN=C(N)N)C(=O)N2CC[C@@H](C)C[C@@H]2C(=O)O)C1 (some centres undefined) | inactive |
| CC(C)CN(C[C@H](O)[C@H](Cc1ccccc1)NC(=O)O[C@H]1CCOC1)S(=O)(=O)c1ccc(N)cc1 | inactive |
| Cc1c(C(=O)Nc2ccc(N3C[C@@H](C)O[C@@H](C)C3)nc2)cccc1-c1ccc(OC(F)(F)F)cc1 | 18500 nM (active) |
| C=C1[C@H](n2cnc3c(=O)[nH]c(N)nc32)C[C@H](O)[C@H]1CO | inactive |
| C[C@@H]1[C@H](O)[C@@H](C)C=CC=CC=CC=CC=CC=CC=C[C@H](O[C@@H]2O[C@H](C)[C@H](O)[C@H](N)[C@@H]2O)C[C@@H]2O[C@](O)(C[C@@H](O)C[C@@H](O)[C@H](O)CC[C@@H](O)C[C@@H](O)CC(=O)O[C@H]1C)C[C@H](O)[C@@H]2C(=O)O | inactive |
| Cc1cnc(-c2cc(N3CCN(C(=O)CCS(C)(=O)=O)CC3)ncc2Cl)c(C)c1 | inactive |
| CN1CCN(c2ncc(-c3cc(Cl)cc(Cl)c3Cl)c(N)n2)CC1 | inactive |
| CCC(=O)OCC(=O)[C@@]1(OC(=O)CC)[C@@H](C)C[C@@H]2[C@H]3CCC4=CC(=O)C=C[C@]4(C)[C@@]3(F)[C@@H](O)C[C@@]21C | inactive |
| C[C@@H]1C[C@H]2[C@@H]3CCC4=CC(=O)C=C[C@]4(C)[C@@]3(F)[C@@H](O)C[C@]2(C)[C@@]1(O)C(=O)CO | inactive |
| COc1ccc(-c2ccc3ncc4c(c3c2)n(-c2ccc(N3CCNCC3)c(C(F)(F)F)c2)c(=O)n4C)cn1 | 465 nM (active) |
| N#CC(=C1Nc2ccccc2S1)c1ccnc(OCc2ccc(CN3CCOCC3)cc2)n1 | inactive |
